Measurements from ChEMBL document CHEMBL3988442, “University of Dundee, Small-Polar-MMV Screening Library” (2021).
The campaign covered roughly 48,000 compounds. About 13,000 (27%) showed an effect of 50% or more. The list shows a part of the results.

system: Wolbachia pipientis; assay: Anti-Wolbachia Cell-Based Screen; format: functional; set-up: scale not given: in the data most compounds retested in dose-response had high values; details: 5 µM

SMILES | Percent Effect
Cc1ccc(CN2CCc3c(CN4CCCC4)n[nH]c3C2)s1.O=C(O)C(F)(F)F.O=C(O)C(F)(F)F | -6.492%
OCC1(CC2CCCCO2)CCN(c2cnc3ccccc3n2)CC1 (stereo not given) | -13.06%
OC1(CN2CCC(Cc3ncccn3)CC2)CCOCC1 | 87.8%
CCc1c(C)nn(CCNC(=O)Cc2csc(C)n2)c1C | -26.69%
Cn1c(NCC(O)c2ccc(F)cc2F)c(C#N)c(=O)n(C)c1=O (stereo not given) | -7.398%
CC(C)OC(=O)N1CCCCC1CCn1cccn1 (stereo not given) | 30.12%
Cc1ccc(CNC2CCN(CCc3ccncc3)CC2)s1 | -7.206%
COCCn1ccc(NCc2scnc2C)n1 | 1.852%
COCCN1CCCC(c2ncc(C(=O)N(C)C)c(C)n2)C1 (stereo not given) | 128.7%
NC(=O)NCC1CCCCN1C(=O)c1cccc(Cl)c1 (stereo not given) | 109.7%
COc1cccc(CN2CCCC3(CCN(C(CO)CO)C3)C2)c1 (stereo not given) | -0.6359%
COc1ccc(CN2C[C@@H](O)[C@](O)(CNC(=O)c3ccccn3)C2)cc1 | 112%
CCCc1nc(NCCCO)c2c(n1)c(C)nn2CC | 2.078%
O=C(CS(=O)(=O)Cc1ccc(Br)cc1F)Nc1cn[nH]c1 | -22.34%
OC1CN(Cc2cccc(N3CCOCC3)c2)Cc2ccccc21 (stereo not given) | -36.91%
Cc1noc(CCCC(=O)NCC(c2ccco2)N2CCCC2)n1 (stereo not given) | 1.423%
CC(C)c1nc(CN2CCOCC2)cs1 | 0.6364%
COc1cc(CN(C)C(=O)Nc2cc(C)on2)ccc1SC | -6.064%
COc1c(C)cnc(CNC(=O)CCc2nc3ccccc3[nH]2)c1C | 4.531%
CCOCC1COCCC12CCN(C(=O)C1=CCCCC1)CC2 (stereo not given) | 5.493%
CCOc1nc2cnccc2n(CC(=O)NCc2ccc(C)cc2)c1=O | 143.1%
CN(C)C(=O)COC[C@@]12CCC[C@@H]1CN(C1CCCC1)C2.O=C(O)C(F)(F)F | -10.47%

SMILES | Percent Effect
CCOCCCNC(=O)Cc1cccc(F)c1 | 2.614%
c1ccc(-c2nccc(CNC3CCc4ncnn4C3)n2)cc1 (stereo not given) | 120.1%
Cc1nc(C)n(CC2CCCN(CCOc3cccc(F)c3)C2)n1 (stereo not given) | 75.5%
CNC(=O)c1cnn2c(C3CCCN3)ccnc12 (stereo not given) | 113.8%
Cc1cc(C)n(C2CCCN(C(=O)CN(C)c3cnccn3)C2)n1 (stereo not given) | -4.644%
CNC(=O)[C@@H]1CC[C@@H]2[C@@H](CCN2Cc2cn(C)c3ccccc23)O1.O=C(O)C(F)(F)F | 12.94%
CCC(CC)NC(=O)NCc1ccnc(-n2ccnc2C)c1 | -7.702%
Cc1nnc(NC(=O)N2CCCCC2CCO)s1 (stereo not given) | -9.567%
Cc1nnc(N2CCO[C@H]3[C@@H](OCc4ccccn4)CC[C@@H]32)s1.O=C(O)C(F)(F)F.O=C(O)C(F)(F)F | 0.4576%
O=C(O)C(F)(F)F.O=C(O)C(F)(F)F.O=C(c1ccc[nH]1)N1CCc2c(COCc3ccncc3)cncc2C1 | -6.376%
Cn1ncc2c1NC(=O)CC2c1ccc(O)cc1 (stereo not given) | 38.62%
O=C1OCCN1CCS(=O)(=O)c1cccc(Cl)c1 | -8.046%
COc1ccccc1Oc1ncccc1CNC(=O)[C@@H](N)[C@@H](C)O | -22.34%
c1ccc(-c2nc(CN3CCOC(Cn4cccn4)C3)no2)cc1 (stereo not given) | -5.165%
Cc1cc(-c2cnn(CCNC(=O)C3CC3)c2C2CC2)on1 | 8.757%
CC(C)N1CCCCC1CCn1cnc2cc(C(F)(F)F)ccc2c1=O (stereo not given) | 86.9%
O=C(NCCc1cccnc1)c1nc2c(s1)CCCN2C(=O)C1CC1.O=C(O)C(F)(F)F | 99.18%
Cc1ccc(CCN2CCCC23Cc2ccccc2CNC3=O)cc1 (stereo not given) | 109.3%
CNCc1ccc([C@@H]2CN(C(C)=O)C[C@H]2C(=O)N(C)C)cc1.Cl | 99.26%
Cc1ccc(-c2nnc(C(C)NCCn3cc(C)cn3)o2)cc1 (stereo not given) | 8.064%
Cc1nn(C)c2cnn(CC(=O)NCCc3ccccc3)c12 | -4.573%
CN(C)c1cnn(CC(=O)N2CCN(Cc3cccs3)CC2)c(=O)c1 | 2.186%

SMILES | Percent Effect
Cc1ccccc1C(O)CNC(=O)Cc1ccc(F)cc1 (stereo not given) | -16.74%
OC(CN1CCC(c2ccn[nH]2)CC1)c1cccc(C(F)(F)F)c1 (stereo not given) | 117.8%
CC(C)c1cc(NC(CO)CO)n2nccc2n1 | 17.2%
O=C(O)C(F)(F)F.O=C(c1ccccc1)N1C[C@H]2CCC[C@@]2(COCc2ccncc2)C1 | 12.44%
CCNc1nc(C)c(C(=O)N2CCN(c3ncccc3C)CC2)s1 | -16.27%
COCCc1noc(-c2ccc(=O)[nH]c2)n1 | -16.05%
CCc1ccc(C(=O)N2C[C@@H]3COC[C@@H](C(=O)NC)[C@@H]3C2)cc1 | -16.14%
Cc1nccc(N2C[C@@H](CN3CCCC3)[C@@H](CO)C2)n1 | 109.4%
Cc1cnc(CN2CCC(N(C)Cc3nnc(C)n3C)C2)cn1 (stereo not given) | 0.1518%
Cc1nn(C)cc1S(=O)(=O)N[C@@H]1CCC[C@@H](n2ccnc2)[C@@H]1O | 85.24%
CCN1Cc2nc(OC)c(CNC(=O)C3CCCN(C)C3)cc2C1=O (stereo not given) | 93.23%
COc1ccccc1CC(=O)N1CCCC(c2nccn2CC(N)=O)C1 (stereo not given) | 0.4607%
CN(CCc1ccccc1)Cc1cc(C(=O)N2CCCC2(C)C)no1 | -2.856%
COc1ncccc1NC(=O)NCC1CC1 | 5.858%
Fc1ccc(CN2CCC3(CCCN(c4nncs4)C3)C2)cc1.O=C(O)C(F)(F)F (stereo not given) | 5.699%
Cn1cccc1C(=O)N1CCC2(CC1)CCN2S(C)(=O)=O | -0.7561%
CCCc1cc(N(CCOC)CC(F)F)n2ncnc2n1 | -3.752%
O=C(c1cc(Cl)c(Br)[nH]1)N1CCN(Cc2ccco2)CC1 | 4.507%
CCn1cncc1CN1CCc2nc3sccc3c(=O)n2CC1 | 89.02%
Cc1noc(C)c1S(=O)(=O)N1CCc2nc(C3CCNCC3)ncc2C1.Cl | 92.39%
O=C(c1ccc(F)c(F)c1)N1CCCSCC1CN1CCCC1 (stereo not given) | 1.047%
